Bioassay records: PubChem BioAssay, Broad Institute
T cruzi growth-1: blocks T. cruzi growth in NIH3T3 culture. 77,000 tested, 5.9% active. T. cruzi beta-gal in NIH3T3, GalScreen luminescence, 90 h. inhibition, % at 8.34 µM;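 active = mean inhibition above about 93%, with at least 55% of replicates each passing it, limit read from the data, passing the limit was not always enough; inconclusive = only one of those two conditions holds; inactive = neither condition holds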
C diff growth: blocks growth of Clostridium difficile. Clostridium difficile clinical isolate growth, OD600, 24 h; stronger effect = lower value. growth activity, negative = inhibition, % at 16 µg/mL (by protocol). 86,000 tested, 0.25% active;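 active = mean growth activity at or below -80% and every replicate also at or below -80%; inconclusive = mean at or below -80% but some replicate above -80%; inactive = mean growth activity above -80%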
Pf Dd2 inh: P. falciparum Dd2 growth inhibition. 94,000 tested, 2.3% active. activity change, % at 10 µM. SYBR Green, 72 h; stronger effect = lower value; in the data active = activity change below about -80%; inconclusive = no clear call, values can overlap the other calls
T cruzi growth-2: Trypanosoma cruzi proliferation inhibition | shares compounds with T cruzi growth-1 | T. cruzi beta-gal in NIH3T3, GalScreen luminescence, 90 h | inhibition, % at 8.35 µM | 5,600 tested, 72% active | AID 651739;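 active = mean replicate inhibition above about 95% and at least 55% of replicates individually reaching it, limit read from the data; inconclusive = only one of the two criteria is met; inactive = neither criterion is met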
T cruzi growth-3: Trypanosoma cruzi proliferation inhibition. shares compounds with T cruzi growth-1. inhibition, % at 2.09 µM. 5,600 tested, 21% active. T. cruzi beta-gal in NIH3T3, GalScreen luminescence, 90 h. AID 651740;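 active = mean inhibition above about 95%, with at least 55% of replicates also reaching it, limit read from the data; inconclusive = meets just one of the two conditions; inactive = meets neither condition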
NIH3T3 tox: kills mouse NIH/3T3 fibroblasts; shares compounds with T cruzi growth-1; 5,600 tested, 14% active; AID 651742; cytotoxicity (signal decrease), % at 8.35 µM; NIH/3T3 viability, CellTiter-Glo ATP luminescence, 90 h;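 active = mean signal decrease across replicates above about 35% based on untreated-well scatter, with enough replicates individually passing, limit read from the data; inconclusive = no rule stated though some were filed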
NIH3T3 tox 2: NIH/3T3 (mouse) viability loss; inhibition, % at 24.9 µM; NIH/3T3 viability, CellTiter-Glo ATP luminescence, 90 h; shares compounds with T cruzi growth-1; 5,600 tested, 56% active; AID 651744;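 active = mean loss of cell viability signal at or above a set limit, and enough replicates individually reaching it; inconclusive = meets only the mean limit or only the replicate share; inactive = meets neither condition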
Hits are given with their value; ! = not active in a repeat. A selection: hits, their analogues and other compounds. The true share with any hit is near 6.8%.

Screening O=C(Cc1cccnc1)N1CC(=O)N2[C@H](C1)[C@H](c1ccc(C#CC3CCCCC3)cc1)[C@@H]2CO returned C diff growth inactive and Pf Dd2 inh inactive.
`CN(C)CC#Cc1ccc([C@@H]2[C@H](C#N)N[C@@H]2CO)cc1` gave T cruzi growth-1 inactive, C diff growth inactive and Pf Dd2 inh inactive.
For C[C@H](CO)N1C[C@H](C)[C@H](CN(C)Cc2ccc(-c3ccccc3)cc2)Oc2c(NS(=O)(=O)c3cccs3)cccc2C1=O the results were T cruzi growth-1 96.7, C diff growth inactive, Pf Dd2 inh inactive, T cruzi growth-2 inactive, T cruzi growth-3 inactive, NIH3T3 tox inactive and NIH3T3 tox 2 inactive.
N#C[C@H]1[C@@H](c2ccc(C3=CCCCC3)cc2)[C@H](CO)N1S(=O)(=O)c1cccc(F)c1 was read as T cruzi growth-1 100, C diff growth inactive, Pf Dd2 inh inactive, T cruzi growth-2 100, T cruzi growth-3 inactive, NIH3T3 tox 45 and NIH3T3 tox 2 103.
`CCC(=O)N1CCCCN2[C@H](C1)[C@H](c1ccc(/C=C/c3ccccc3)cc1)[C@@H]2CO` gave T cruzi growth-1 104.7, C diff growth inactive, Pf Dd2 inh inactive, T cruzi growth-2 inactive, T cruzi growth-3 inactive, NIH3T3 tox inactive and NIH3T3 tox 2 103.0.
`O=C(NCc1ccc2c(c1)OCO2)[C@H]1[C@H](CO)[C@H]2Cn3c(cccc3=O)[C@@H]1N2Cc1cccnc1` gave T cruzi growth-1 inactive and C diff growth inactive.
COc1cccc(S(=O)(=O)N[C@@H]2CC[C@@H](CC(=O)NC3Cc4ccccc4C3)O[C@@H]2CO)c1 was read as T cruzi growth-1 inactive and Pf Dd2 inh inactive.
CCC(=O)N1CC2(C1)CN(Cc1ccc(Cl)cc1)[C@H](CO)c1[nH]c3cc(OC)ccc3c12 was read as C diff growth inactive and Pf Dd2 inh inconclusive.
For C[C@H](NC(=O)[C@@H]1N[C@@H]2c3ccc(C4=CCCC4)c(=O)n3C[C@@H]2[C@H]1CO)c1ccccc1 the results were T cruzi growth-1 97, C diff growth inactive, T cruzi growth-2 inactive, T cruzi growth-3 inactive, NIH3T3 tox inactive and NIH3T3 tox 2 inactive.
Screening C[C@@H]1CN([C@H](C)CO)C(=O)Cc2cc(NC(=O)Nc3ccc(F)cc3)ccc2O[C@H]1CN(C)C returned C diff growth inactive and Pf Dd2 inh inactive.
For Cc1ccc(S(=O)(=O)N(C)C[C@@H]2OCCCC[C@H](C)Oc3ccc(NC(=O)NC4CCCCC4)cc3C(=O)N([C@@H](C)CO)C[C@H]2C)cc1 the results were T cruzi growth-1 inactive, C diff growth inactive and Pf Dd2 inh inactive.
Screening Cc1ccc(S(=O)(=O)N[C@H]2CC[C@H](CCn3cc(C4(O)CCCC4)nn3)O[C@H]2CO)cc1 returned T cruzi growth-1 inactive, C diff growth inactive and Pf Dd2 inh inactive.
`COc1ccc(-c2ccc([C@H]3[C@H](CO)N4CCCCN(C(=O)NC(C)C)C[C@@H]34)cc2)cc1` gave T cruzi growth-1 105, C diff growth inactive, Pf Dd2 inh inactive, T cruzi growth-2 113, T cruzi growth-3 inactive, NIH3T3 tox inactive and NIH3T3 tox 2 25.
COc1cccc(C#Cc2cnc3c(c2)C(=O)N([C@H](C)CO)C[C@@H](C)[C@@H](CN(C)C)O3)c1 was read as T cruzi growth-1 inactive, C diff growth inactive and Pf Dd2 inh inactive.
Screening COc1ccc(S(=O)(=O)N(C)C[C@H]2OCCCC[C@H](C)Oc3ccc(N(C)C)cc3C(=O)N([C@H](C)CO)C[C@@H]2C)cc1 returned T cruzi growth-1 101.9!, C diff growth inactive, Pf Dd2 inh -88.0, T cruzi growth-2 inactive, T cruzi growth-3 inactive, NIH3T3 tox inactive and NIH3T3 tox 2 inactive.
For O=C(CC1CC1)Nc1ccc2c(c1)[C@H]1C[C@@H](CC(=O)NC3CCCCC3)O[C@H](CO)[C@H]1O2 the results were T cruzi growth-1 inactive, C diff growth inactive and Pf Dd2 inh inactive.
CCCC#Cc1ccc2c(c1)O[C@H](CN(C)C(=O)C1CCC1)[C@H](C)CN([C@@H](C)CO)S2(=O)=O was read as T cruzi growth-1 98.3, C diff growth inactive, Pf Dd2 inh inactive, T cruzi growth-2 107.2, T cruzi growth-3 inactive, NIH3T3 tox inactive and NIH3T3 tox 2 45.3.
For CCNC(=O)C[C@H]1CC[C@H]2[C@@H](COC[C@H](O)CN2C(=O)C2CCOCC2)O1 the results were T cruzi growth-1 inactive and C diff growth inactive.
Screening COc1cccc(S(=O)(=O)N(C)C[C@@H]2Oc3cc(C4=CCCCC4)ccc3S(=O)(=O)N([C@@H](C)CO)C[C@H]2C)c1 returned C diff growth inactive and Pf Dd2 inh inactive.
C[C@@H]1CN([C@H](C)CO)C(=O)c2cc(NC(=O)NC3CCCCC3)ccc2O[C@@H]1CN(C)C was read as T cruzi growth-1 inactive, C diff growth inactive and Pf Dd2 inh inactive.
C[C@H]1CN([C@@H](C)CO)C(=O)c2cccc(NS(=O)(=O)c3cccs3)c2O[C@H]1CN(C)Cc1ccc(-c2ccccc2)cc1 was read as T cruzi growth-1 inactive, C diff growth inactive and Pf Dd2 inh inactive.
CCCNC(=O)Nc1ccc2c(c1)OC[C@H](C)N(Cc1ccccn1)C[C@@H](C)[C@@H](OC)CN(C)C2=O was read as T cruzi growth-1 inactive and Pf Dd2 inh inactive.
For C[C@@H]1CN([C@H](C)CO)C(=O)Cc2cc(NC(=O)C3CCCCC3)ccc2O[C@H]1CN(C)S(=O)(=O)c1ccccc1 the results were T cruzi growth-1 inactive, C diff growth inactive and Pf Dd2 inh inactive.
C[C@@H]1CN([C@H](C)CO)C(=O)c2cc(NC(=O)Cc3cn(C)c4ccccc34)ccc2O[C@@H]1CN(C)S(=O)(=O)c1ccccc1 was read as T cruzi growth-1 inactive, C diff growth inactive and Pf Dd2 inh inactive.
`Cc1ccc(S(=O)(=O)N(C)C[C@H]2OCCCC[C@@H](C)Oc3ccc(NS(=O)(=O)c4cccs4)cc3C(=O)N([C@H](C)CO)C[C@H]2C)cc1` gave T cruzi growth-1 inconclusive, Pf Dd2 inh inactive, T cruzi growth-2 inactive, T cruzi growth-3 inactive, NIH3T3 tox inactive and NIH3T3 tox 2 inactive.
Screening Cc1ccc(S(=O)(=O)N(C)C[C@@H]2OCCCC[C@H](C)Oc3ccc(NC(=O)Cc4ccccc4)cc3C(=O)N([C@H](C)CO)C[C@@H]2C)cc1 returned T cruzi growth-1 112, Pf Dd2 inh inactive, T cruzi growth-2 101, T cruzi growth-3 inactive, NIH3T3 tox inactive and NIH3T3 tox 2 inconclusive.
Screening C[C@@H]1CN([C@@H](C)CO)S(=O)(=O)c2ccc(-c3ccccc3)cc2O[C@@H]1CN(C)Cc1cccnc1 returned T cruzi growth-1 inactive, C diff growth inactive and Pf Dd2 inh inactive.
COc1cccc(S(=O)(=O)N(C)C[C@@H]2Oc3ncc(C#CC(C)C)cc3C(=O)N([C@H](C)CO)C[C@H]2C)c1 was read as T cruzi growth-1 inactive, C diff growth inactive and Pf Dd2 inh inactive.
